Experimental data reported in PubChem BioAssay (EPA / NIEHS).
Calls of active or inactive are those of the source. Rule for the calls: active = hit-call score of the fitted dose curve at least 0.9, where 1 is the maximum; inactive = score below 0.9.

Read-out: Fatty Acid-Binding Protein 1 (FABP1), FABP1 (gene 2168)
Test: LTEA_HepaRG_FABP1: Life Technologies and Expression Analysis (LTEA) Assay for Fatty Acid-Binding Protein 1 (FABP1) using HepaRG (AID 2283494)
Conditions: mRNA level, 48 h; actives raise or lower the signal
Method in brief: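 Differentiated human HepaRG cells exposed 48 h in serum-free induction medium to eight half-log concentrations up to 100 uM (0.5% DMSO), duplicate. FABP1 mRNA by qRT-PCR, normalised to ACTB, GAPDH, POLR2A; bidirectional fitting against DMSO.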

SMILES | outcome | AC50
CCCCCCCCN(C)C | inactive | 
c1ccc2ncccc2c1 | inactive | 
CCCCCCOC(=O)CC(CC(=O)OCCCCCC)(OC(=O)CCC)C(=O)OCCCCCC | inactive | 
CCc1cccc(CC)c1N | inactive | 
O=C1CN(N=Cc2ccc([N+](=O)[O-])o2)C(=O)N1 |  | 41.9 µM (active)
CCCC(CCC)C(=O)O | inactive | 
Cc1ncc([C@@H](CCCCCCc2ccc3c(n2)NCCC3)CC(=O)O)cn1 | inactive | 
CCCCCCCCCCCCCCCCOS(=O)(=O)O | inactive | 

Read-out: Cytochrome P450 4A22 (Homo sapiens) (UniProt Q5TCH4)
Test: LTEA_HepaRG_CYP4A22: Life Technologies and Expression Analysis (LTEA) Assay for Cytochrome P450 4A22 (CYP4A22) using HepaRG (AID 2283495)
Conditions: mRNA level, 48 h; actives raise or lower the signal
Method in brief: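 Concentration-response (8 points, max 100 uM, 0.5% DMSO) in human HepaRG liver cells after 48 h exposure. CYP4A22 mRNA by TaqMan qRT-PCR with housekeeping-gene normalization.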

SMILES | AC50 | outcome
COc1cc2c(c(OC)c1OC)-c1ccc(OC)c(=O)cc1[C@@H](NC(C)=O)CC2 | 0.108 µM (active) | 
CCn1nc(C)c2c1C(=O)NCC(c1ccc(O)cc1)=N2 | 33.9 µM (active) | 
CCCCCCCCCC |  | inactive
O=C(O)c1ccc2c(c1)nc(C(=O)NC1CCN(C3CC3)CC1)n2Cc1cc(-c2ccc(Cl)s2)on1 |  | inactive
Nc1ccn([C@@H]2O[C@H](CO)[C@@H](O)[C@@H]2O)c(=O)n1 |  | inactive
NC(=O)NN=Cc1ccc([N+](=O)[O-])o1 |  | inactive
OC(Cn1cncn1)(Cn1cncn1)c1ccc(F)cc1F |  | inactive
OCc1ccccc1 |  | inactive
NNC(=O)c1ccncc1 |  | inactive
CCc1ccc(O)c(C(C)(C)C)c1 |  | inactive
CCOC(N)=O |  | inactive
CC(C)CCCCCCOC(=O)C1CCCCC1C(=O)OCCCCCCC(C)C (configuration not stated) |  | inactive
c1ccc(C(O[C@@H]2CCCN(CCc3ccc4c(c3)OCO4)C2)c2ccccc2)cc1 | 6.12 µM (active) | 
CC(C)C(=O)Nc1ccc([N+](=O)[O-])c(C(F)(F)F)c1 | 41.7 µM (active) | 
NC(=O)N(O)[C@@H]1COc2cc(OCc3ccccc3)ccc21 |  | inactive
O=c1[nH]cnc2c1ncn2[C@H]1CC[C@@H](CO)O1 |  | inactive
NC(N)=O |  | inactive

SMILES | AC50 | outcome
COCc1nnc(-c2ccc[n+]([O-])c2)n1-c1c(Cl)c(Cl)cc2[nH]c(=O)c(=O)[nH]c12 |  | inactive
OC[C@H]1O[C@@H]2O[C@H]3[C@H](O)[C@@H](O)[C@@H](O[C@H]4[C@H](O)[C@@H](O)[C@@H](O[C@H]5[C@H](O)[C@@H](O)[C@@H](O[C@H]6[C@H](O)[C@@H](O)[C@@H](O[C@H]7[C@H](O)[C@@H](O)[C@@H](O[C@H]1[C@H](O)[C@H]2O)O[C@@H]7CO)O[C@@H]6CO)O[C@@H]5CO)O[C@@H]4CO)O[C@@H]3CO |  | inactive
CC(C)CC(C)O (configuration not stated) |  | inactive
CCCCN1C(=O)[C@@H]([C@H](O)C2CCCCC2)NC(=O)C12CCN(Cc1ccc(Oc3ccc(C(=O)O)cc3)cc1)CC2 | 3.35 µM (active) | 
CC(C)c1nnc2ccc(-c3ocnc3-c3cc(F)ccc3F)cn12 | 31.8 µM (active) | 
CNC(C)=O |  | inactive
OCCNCCO |  | inactive
C=CN1CCCC1=O |  | inactive
CCCCCCCCN(C)C |  | inactive
c1ccc2ncccc2c1 |  | inactive
CCCCCCOC(=O)CC(CC(=O)OCCCCCC)(OC(=O)CCC)C(=O)OCCCCCC |  | inactive
CCc1cccc(CC)c1N |  | inactive
O=C1CN(N=Cc2ccc([N+](=O)[O-])o2)C(=O)N1 | 44.3 µM (active) | 
CCCC(CCC)C(=O)O |  | inactive
Cc1ncc([C@@H](CCCCCCc2ccc3c(n2)NCCC3)CC(=O)O)cn1 |  | inactive
CCCCCCCCCCCCCCCCOS(=O)(=O)O |  | inactive
CCN(CC)C(=S)SSC(=S)N(CC)CC |  | inactive
